D2 PAM-1: potentiates the human D2 dopamine receptor allosterically; P14416; DiscoveRx D2 beta-arrestin cells, luminescence, 90 min; 100% = 57 uM dopamine signal; potentiation, % (test concentration not listed); 0.23% of 360,000 active; AID 624464; in the data active = potentiation above about 50%; inconclusive = mostly about 30% to 49%
Target sequence (P14416 whole entry, looked up): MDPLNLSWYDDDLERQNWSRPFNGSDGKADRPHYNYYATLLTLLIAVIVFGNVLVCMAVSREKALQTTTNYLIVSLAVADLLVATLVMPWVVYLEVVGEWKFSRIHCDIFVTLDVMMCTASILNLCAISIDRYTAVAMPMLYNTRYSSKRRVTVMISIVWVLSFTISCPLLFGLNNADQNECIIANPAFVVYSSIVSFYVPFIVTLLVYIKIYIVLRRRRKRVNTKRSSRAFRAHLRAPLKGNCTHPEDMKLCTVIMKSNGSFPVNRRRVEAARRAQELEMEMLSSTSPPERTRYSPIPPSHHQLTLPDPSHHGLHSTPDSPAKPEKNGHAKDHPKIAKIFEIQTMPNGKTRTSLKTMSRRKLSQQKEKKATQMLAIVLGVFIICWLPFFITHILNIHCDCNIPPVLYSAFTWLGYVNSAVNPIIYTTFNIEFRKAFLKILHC
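PathHunter beta-arrestin assay in DiscoveRx D2 cells. Compounds were added with an EC20 of dopamine (50 nM final) for 90 min at 37 deg C. Luminescence was read 1 h after detection reagent, with 57 uM dopamine as the EC100 control.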
D2 ag-1: human D2 receptor agonism in beta-arrestin assay. P14416. DiscoveRx PathHunter D2 beta-arrestin, luminescence, 90 min; 100% = 57 uM dopamine signal. activation, % (concentration not given with the values). 0.084% of 360,000 active; in the data active = activation above about 40%; inconclusive = between about 15% and that limit
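DiscoveRx PathHunter D2 beta-arrestin cells (2,100/well) attached overnight, then compound-stimulated 90 min at 37 C in HBSS/10 mM HEPES/0.1% Tween-20 buffer; beta-galactosidase complementation read by luminescence after 1 h at ambient temperature. Dopamine 57 uM final (EC100) as control.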
D2 ag-2: activates the human D2 dopamine receptor. P14416. HEK293 T-REx D2 cells, calcium flux agonist mode. activation, % at 2 µM. 0.53% of 340,000 active. AID 485358;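 active = activation over 3 SD above normal in the single-dose calcium agonist read, cut at about 30% in these data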
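HEK293 Trex D2 cells, tetracycline-induced, o/n 30 C 5% CO2; no-wash Ca dye, RT 30–90 min; 10-cycle baseline, 23 nl cpd added, kinetic Ca read 180 s; agonist hits = positive Ca response.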
D2 PAM-2: D2 dopamine receptor (human) potentiation. P14416. HEK293 T-REx D2, calcium flux, EC20 dopamine potentiation. potentiation, % at 10 µM. 0.34% of 340,000 active. AID 485347;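 active = potentiation over 3 SD above the plate norm, cut at about 30% in these data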
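Cells plated with tetracycline inducer and held overnight at 30 C; calcium dye loaded 30–90 min at room temperature; baseline taken, compound added and read 180 s; EC20 dopamine then added and read 180 s.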
D2 antagonist: D2 dopamine receptor (human) antagonism | 2% of 340,000 active | HEK293 TREx D2 cells, calcium flux, dopamine EC80 | inhibition, % at 10 µM; in the data active = inhibition above about 30%; inactive = below that, where a call was filed
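Overnight-induced (tetracycline, 30 C) HEK293 T-REx cells carrying force-coupled D2 receive a no-wash calcium dye, then compound, then EC80 dopamine at 180 s; signals are read kinetically throughout.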
Of the large screens only hits and unclear results are named; the others gave an inactive call. Hits are enriched below; roughly 2.4% of the tested compounds scored in any of these assays.

CCOC(=O)C1CCCN(Cc2nc(N)nc(Nc3ccccc3OC)n2)C1 (stereo not drawn)	D2 antagonist 34
Cc1ccc(N2CC(C(=O)Nc3cccnc3)CC2=O)cc1C (stereo not drawn)	D2 antagonist 31
Cn1c(=O)c(NCCc2ccccc2)c2c3c(cccc31)C(=O)c1ccccc1-2	D2 ag-2 87, D2 antagonist 72
COc1cccc(S(=O)(=O)Nc2cccc(C(=O)N3CCOCC3)c2)c1	D2 antagonist 36
COC(=O)C1=CN(Cc2ccc(C)cc2)C=C(C(=O)OC)C1c1cc(OC)c(OC)c(OC)c1	none
COc1ccc(S(=O)(=O)NC2CCCC2)cc1Br	D2 antagonist 31
CC[C@]12CCCN3CCc4c(n(c5ccccc45)[C@](O)(C(=O)OC)C1)[C@@H]32	none
CCOc1ccccc1C(=O)N(CCC(=O)OC)c1ccccn1	none
O=C1C(=O)N(C2CCNCC2)CCN1Cc1ccccc1	none (no result: D2 PAM-1, D2 ag-1, D2 ag-2, D2 antagonist)
CC1=NN(Cc2ccccc2)C(=O)/C1=C\c1ccc(N(C)C)cc1	none
COc1ccc(NC(=O)CCC(=O)Nc2ccc3nc(N4CCOCC4)cc(C)c3c2)c(OC)c1	none
O=C1c2ccccc2C(=O)N1Cc1ccco1	none
CC(C)Oc1cc(F)ccc1-c1cc(C(=O)Nc2cccc(C(F)(F)F)c2)[nH]n1	none (no result: D2 ag-2, D2 PAM-2, D2 antagonist)
Cc1cc(C)nc(N2CCC(C(=O)NCc3ccco3)CC2)n1	none (no result: D2 ag-2, D2 PAM-2, D2 antagonist)
[O-][N+](=Cc1c(Cl)cccc1Cl)CC1(O)CCCCC1	none (no result: D2 ag-2, D2 PAM-2, D2 antagonist)
CC(=O)N1c2ccc(S(=O)(=O)N(C)CC(=O)N3CCCC3)cc2CC1C (stereo not drawn)	D2 PAM-2 42
Cc1cc(Br)ccc1NC(=O)C(Cc1ccccc1)NS(=O)(=O)c1ccc(Br)s1 (stereo not drawn)	none (no result: D2 PAM-1, D2 ag-1, D2 antagonist)
Cc1ccccc1NC(=O)C1(C)Cc2ccccc2C(=O)O1 (stereo not drawn)	D2 PAM-2 33.5
CCOC(=O)c1ccc(NC(=O)C2(S(=O)(=O)c3ccc(Cl)cc3)CC2)cc1	none (no result: D2 PAM-1, D2 ag-1, D2 antagonist)
N#C[C@H]1[C@H](c2ccccc2)[C@](C#N)(C(=O)c2ccccc2)[C@@H]2C=Cc3ccccc3N21	none (no result: D2 PAM-1, D2 ag-1)
COC(=O)c1cccnc1-n1c(=O)c2cccnc2n(CC(=O)Nc2cccc(C)c2)c1=O	none (no result: D2 PAM-1, D2 ag-1, D2 antagonist)
COc1ccc(C2=NOC3(CC(=O)N(c4ccc(F)cc4)C3=O)C2)c(OC)c1 (stereo not drawn)	none
Cn1nccc1NC(=O)Nc1ccc(Cl)cc1	D2 antagonist 43
O=C(O)CCC(=O)N1CCc2cc(S(=O)(=O)N3CCC(Cc4ccccc4)CC3)ccc21	D2 antagonist 34
CNc1snc(C)c1C(=O)OCC(=O)N(C)Cc1ccccc1	D2 ag-1 inconclusive, D2 antagonist 35
CCOC(=O)c1ccc(N2C(=O)CC(NC3CCN(C(=O)c4ccc(F)cc4)CC3)C2=O)cc1 (stereo not drawn)	none
COc1cccc2sc(N(CCN(C)C)C(=O)/C=C/c3cccs3)nc12	none
O=C(c1cccc(C(F)(F)F)c1)C1CCCN(Cc2cccn2-c2ncccn2)C1 (stereo not drawn)	D2 antagonist 32.0
COc1ccccc1N1CCN(Cc2nc(N)nc(Nc3ccccc3)n2)CC1	D2 antagonist 34
CCN(c1ccccc1)S(=O)(=O)c1ccc2[nH]c(=O)c(=O)[nH]c2c1	D2 antagonist 33 (no result: D2 PAM-2)
CCNC(=O)C1(C)CCN(C(=O)c2ccc(OC(F)F)cc2)C1 (stereo not drawn)	none (no result: D2 ag-2, D2 PAM-2, D2 antagonist)
COc1ccc(N2CCN(C(=O)Nc3ccc(S(=O)(=O)N(C)C)cc3)CC2)cc1	D2 antagonist 41.1
CCOc1ccc(CN2CCC(Cc3ccccc3)CC2)cc1	D2 antagonist 30.4
COc1ccc(CN2CCCC(C(=O)Nc3cccc(-n4cccn4)c3)C2)cc1 (stereo not drawn)	D2 antagonist 79
Cc1cc(/C=C2\SC(=Nc3ccc(F)cc3)NC2=O)c(C)n1-c1ccc(S(N)(=O)=O)cc1	D2 antagonist 38.4
c1ccc(Cc2ccc(OCCN3CCOCC3)cc2)cc1	none
Cc1ccn2c(NC3CCCC3)c(-c3ccncc3)nc2c1	D2 PAM-2 30
COc1ccc(-c2[nH]nc3oc(=O)cc(C)c23)cc1	D2 antagonist 33.4
CN(C)c1ccc(CNn2cnnc2SCc2ccc(F)cc2)cc1	D2 PAM-2 38
COc1ccc(OC)c(CNC(=O)C(C)n2c(C)c3cnn(-c4ccccc4)c(=O)c3c2C)c1 (stereo not drawn)	none (no result: D2 PAM-1, D2 ag-1, D2 antagonist)
CC(=O)N1C(C)(C)CC(=NOC(=O)c2ccc(C)cc2)CC1(C)C	D2 PAM-1 67, D2 ag-1 inconclusive
CCN1/C(=C/C=C/c2oc3ccc4ccccc4c3[n+]2CC)Oc2ccc3ccccc3c21	D2 ag-2 45
CCOc1ccc(CN2C(=O)c3ccccc3Sc3ccc(C(=O)NCc4ccc5c(c4)OCO5)cc32)cc1	none (no result: D2 PAM-1, D2 ag-1, D2 antagonist)

High-throughput results from PubChem.
